These results are taken from PubChem BioAssay (NCATS).

The nature of test [1]: Primary qHTS for small molecule stabilizers of the endoplasmic reticulum resident proteome: Secreted ER Calcium Modulated Protein (SERCaMP) assay (AID 1508630). Further: on the % scale 0 is the no-effect control and ±100 the full control effect. The method, boiled down:
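GLuc-SERCaMP-expressing SH-SY5Y cells, pretreated 16 h with compound, are challenged with thapsigargin to empty ER calcium stores; after 4 h, coelenterazine is added directly to the medium and luminescence is imaged.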
(qHTS replaces the single test concentration by a dilution series.)

Test [2] concerns the target Cytochrome P450 2C9 (Homo sapiens) (UniProt P11712). Briefly: Cytochrome P450 family 2 subfamily C member 9 (CYP2C9) small molecule antagonists: luciferase biochemical (cell-free) qHTS assay (AID 1645842; active means well fitted curve in the direction sought with a large enough effect in the repeat runs; an effect the other way counts as inactive or inconclusive; further: nearly all actives have a fitted effect of over 55% in size; further: potency means the concentration at half of the fitted maximal effect; on activity change, negative = inhibition: on the % scale 0 is the no-effect control and ±100 the full control effect). The method, boiled down: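 Luminescence, after 20 min with luciferin detection reagent, reflected CYP2C9 turnover during a 1 h NADPH-driven reaction at 37C. Enzyme-substrate mix contained 0.4% bovine serum albumin and was preincubated with compound 10 min at room temperature.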

In a further test the target is Papain (Carica papaya) (UniProt P00784). Nature of the test: Primary qHTS assay for inhibitors of the protease papain (AID 1645873).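 Further: papain turnover of Z-FR-AMC read as the AMC fluorescence gain over 10 min.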 Further: potency means the concentration at half of the fitted maximal effect. On activity change, negative = inhibition: on the % scale 0 is the no-effect control and ±100 the full control effect.
Test [3] can be described thus: Primary qHTS for inhibitors of nuclear receptor binding SET domain protein 2 (NSD2) in an isogenic RCH-ACV NSD2 p.E1099K mutant (9B) (AID 1645876). Further: nearly all actives have a fitted effect of over 70% in size. Further: potency means the concentration at half of the fitted maximal effect.
The nature of test [4]: A High-Content qHTS Against Drug Library for the Identification of Small Molecules that Inhibit DYT1 Early Onset Primary Dystonia-Associated Cell Pathology (AID 1645839; calls by dose curve). The method, boiled down: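 Readout: %pathology, the punctate EGFP-TorsinA distribution from imaging, as the primary channel and cell count as the toxicity counterscreen. HEK293 Flp-In cells expressing delE TorsinA were induced with tetracycline and treated with compound for 48 h.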

A short description of test [5]: Primary qHTS for inhibitors of nuclear receptor binding SET domain protein 2 (NSD2) in an RCH-ACV wild type WT cells (2C) (AID 1645877). Further: nearly all actives have a fitted effect of over 70% in size. Further: potency means the concentration at half of the fitted maximal effect.
Test [6] has as its target Cytochrome P450 2D6 (Homo sapiens) (UniProt P10635). Briefly: Cytochrome P450 family 2 subfamily D member 6 (CYP2D6) small molecule antagonists: luciferase biochemical (cell-free) qHTS assay (AID 1645840; active means well fitted curve in the direction sought with a large enough effect in the repeat runs; an effect the other way counts as inactive or inconclusive; further: nearly all actives have a fitted effect of over 55% in size; further: potency means the concentration at half of the fitted maximal effect). In outline:
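P450-Glo luminescent screen: recombinant CYP2D6 enzyme–proluciferin substrate mix preincubated with compound 10 min at room temperature, then NADPH regeneration added for 1 h at room temperature. Detection reagent added for 20 min; luciferin light read as relative luminescence units.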

In test [7] the target is Rap guanine nucleotide exchange factor 3 (Homo sapiens) (UniProt O95398). Briefly: Confirmatory qHTS for antagonist of cAMP-regulated guanine nucleotide exchange factor 3 (EPAC1) (AID 1645880).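 Further: plate controls were DMSO only for no effect and full effect of the ATA control for full effect; nearly all actives have a fitted effect of over 55% in size.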 The method, boiled down: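 Nucleotide exchange uses 100 nM EPAC1, 250 nM RAP1B-BODIPY-GDP and 50 uM GDP, with compounds in a concentration-titration series. After 5 min at room temperature, fluorescence (480 nm ex/540 nm em) is read every 5 min for 30 min. Data are normalized to control ATA and DMSO.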

For test [8] the target is unchanged. Briefly: Confirmatory qHTS for agonist of cAMP-regulated guanine nucleotide exchange factor 3 (EPAC1) (AID 1645881).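 Further: EPAC1 catalysed release of BODIPY-GDP from Rap1B seen as fluorescence loss; 100% = effect of cAMP agonist control; nearly all actives have a fitted effect of over 75% in size.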
The target of test [9] is Rap guanine nucleotide exchange factor 4 (Homo sapiens) (UniProt Q8WZA2). Nature of the test: Confirmatory qHTS for agonist of cAMP-regulated guanine nucleotide exchange factor 4 (EPAC2) (AID 1645884).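 Further: nucleotide exchange releases bodipy-GDP from Rap1 and this lowers its fluorescence; on the % scale 0 is the no-effect control and ±100 the full control effect; nearly all actives have a fitted effect of over 65% in size.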
The target is the same in test [10]. Nature of the test: Confirmatory qHTS for antagonist of cAMP-regulated guanine nucleotide exchange factor 4 (EPAC2) (AID 1645885). Further: nearly all actives have a fitted effect of over 25% in size. Further: potency means the concentration at half of the fitted maximal effect.
Test [11] deals with Rap guanine nucleotide exchange factor 3 (Homo sapiens) (UniProt O95398). Briefly: Counterscreen qHTS for antagonist of cAMP-regulated guanine nucleotide exchange factor 3 (EPAC1) (AID 1645888).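 Further: fluorescence loss as bound BODIPY-GDP is released from Rap1B; % of control where 0% means no effect.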 In outline:
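Measured: fluorescence of BODIPY-GDP bound to Rap1B, which falls as exchange proceeds. Conditions include 50 uM competing GDP, 5 and 30 min reads, and a later cAMP challenge for antagonist detection.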
In general terms: The purpose of a counterscreen is to sort out artefacts and off-target activity.

Test [12] has as its target Catechol O-methyltransferase (Homo sapiens) (UniProt P21964). Briefly: Confirmatory Screen for Target Class Profiling of Small Molecule Inhibitors of Methyltransferases (AID 1745852; calls by dose curve; further: potency means the concentration at half of the fitted maximal effect; on activity change, negative = inhibition: on the % scale 0 is the no-effect control and ±100 the full control effect). Particulars: MTase-Glo luminescence, SAH detection, recombinant enzyme; measured here: COMT max response; stronger effect = lower value.
Test [13] concerns the target Guanidinoacetate N-methyltransferase (Homo sapiens) (UniProt Q14353). The test is described as above. Particulars: MTase-Glo luminescence, SAH detection, recombinant enzyme; activity change, negative = inhibition: at 57.3 µM (top of the series).
Test [14] deals with Nicotinamide N-methyltransferase (Homo sapiens) (UniProt P40261). The description is as above. Particulars: MTase-Glo luminescence, SAH detection, recombinant enzyme; measured here: NNMT max response; stronger effect = lower value.
The target in test [15] is N-terminal Xaa-Pro-Lys N-methyltransferase 1 (Homo sapiens) (UniProt Q9BV86). Nature of the test: Confirmatory qHTS for Inhibitors of N-terminal methyltransferase 1 (NTMT1): MTaseGlo Assay (AID 1645874).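 Further: luminescence from SAH made as NTMT1 methylates SPKRIA peptide using SAM; 0% = DMSO control and -100% = no-enzyme control; nearly all actives have a fitted effect of over 65% in size.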 In outline: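 NTMT1 (125 nM) preincubated 15 min with compound and 100 uM SAM, then 1 uM SPKRIA peptide added for 30 min at room temperature. SAH detected by MTase-Glo luminescence; normalized to no-enzyme and DMSO controls, fitted to 4-parameter Hill.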

Each structure is given as a SMILES string. “And” between values parts separate entries of the source, which are not always exact repeats. Identical values can stand only once. Records with an inconclusive call do not appear. The source made the active and inactive calls. Unless noted, the call rests on the fitted dose curve; in most records, active means well fitted curve in the direction sought with a large enough effect; inconclusive means small, poorly fitted or top-dose-only effect, or another doubt; inactive means no such curve, though single readings can be large; an effect the other way counts as inactive or inconclusive.

Sequence of Rap guanine nucleotide exchange factor 3 (Homo sapiens) (O95398 whole entry, looked up): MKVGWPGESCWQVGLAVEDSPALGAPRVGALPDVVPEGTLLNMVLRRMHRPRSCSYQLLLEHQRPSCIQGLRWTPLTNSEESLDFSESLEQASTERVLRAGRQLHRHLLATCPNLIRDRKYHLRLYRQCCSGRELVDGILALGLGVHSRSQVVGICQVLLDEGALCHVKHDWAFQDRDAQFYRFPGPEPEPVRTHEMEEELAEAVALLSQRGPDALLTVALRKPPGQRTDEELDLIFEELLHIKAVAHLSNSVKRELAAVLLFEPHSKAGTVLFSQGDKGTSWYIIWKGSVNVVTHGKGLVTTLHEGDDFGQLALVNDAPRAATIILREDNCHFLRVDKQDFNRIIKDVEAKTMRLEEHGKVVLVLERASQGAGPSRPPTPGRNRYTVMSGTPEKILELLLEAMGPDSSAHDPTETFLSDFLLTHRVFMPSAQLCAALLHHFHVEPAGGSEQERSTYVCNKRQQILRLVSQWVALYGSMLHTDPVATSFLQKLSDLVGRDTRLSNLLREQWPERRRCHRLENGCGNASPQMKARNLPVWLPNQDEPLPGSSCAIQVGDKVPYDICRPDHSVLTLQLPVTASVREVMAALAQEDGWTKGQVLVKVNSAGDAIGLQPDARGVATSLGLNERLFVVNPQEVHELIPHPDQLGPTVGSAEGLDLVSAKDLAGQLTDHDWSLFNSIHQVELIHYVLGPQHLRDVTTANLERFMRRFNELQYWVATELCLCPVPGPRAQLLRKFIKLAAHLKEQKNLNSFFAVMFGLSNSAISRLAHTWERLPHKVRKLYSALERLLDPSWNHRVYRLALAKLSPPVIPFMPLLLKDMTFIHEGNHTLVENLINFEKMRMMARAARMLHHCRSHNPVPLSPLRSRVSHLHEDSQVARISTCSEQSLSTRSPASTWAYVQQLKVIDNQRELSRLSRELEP
Sequence of Rap guanine nucleotide exchange factor 4 (Homo sapiens) (Q8WZA2 whole entry, looked up): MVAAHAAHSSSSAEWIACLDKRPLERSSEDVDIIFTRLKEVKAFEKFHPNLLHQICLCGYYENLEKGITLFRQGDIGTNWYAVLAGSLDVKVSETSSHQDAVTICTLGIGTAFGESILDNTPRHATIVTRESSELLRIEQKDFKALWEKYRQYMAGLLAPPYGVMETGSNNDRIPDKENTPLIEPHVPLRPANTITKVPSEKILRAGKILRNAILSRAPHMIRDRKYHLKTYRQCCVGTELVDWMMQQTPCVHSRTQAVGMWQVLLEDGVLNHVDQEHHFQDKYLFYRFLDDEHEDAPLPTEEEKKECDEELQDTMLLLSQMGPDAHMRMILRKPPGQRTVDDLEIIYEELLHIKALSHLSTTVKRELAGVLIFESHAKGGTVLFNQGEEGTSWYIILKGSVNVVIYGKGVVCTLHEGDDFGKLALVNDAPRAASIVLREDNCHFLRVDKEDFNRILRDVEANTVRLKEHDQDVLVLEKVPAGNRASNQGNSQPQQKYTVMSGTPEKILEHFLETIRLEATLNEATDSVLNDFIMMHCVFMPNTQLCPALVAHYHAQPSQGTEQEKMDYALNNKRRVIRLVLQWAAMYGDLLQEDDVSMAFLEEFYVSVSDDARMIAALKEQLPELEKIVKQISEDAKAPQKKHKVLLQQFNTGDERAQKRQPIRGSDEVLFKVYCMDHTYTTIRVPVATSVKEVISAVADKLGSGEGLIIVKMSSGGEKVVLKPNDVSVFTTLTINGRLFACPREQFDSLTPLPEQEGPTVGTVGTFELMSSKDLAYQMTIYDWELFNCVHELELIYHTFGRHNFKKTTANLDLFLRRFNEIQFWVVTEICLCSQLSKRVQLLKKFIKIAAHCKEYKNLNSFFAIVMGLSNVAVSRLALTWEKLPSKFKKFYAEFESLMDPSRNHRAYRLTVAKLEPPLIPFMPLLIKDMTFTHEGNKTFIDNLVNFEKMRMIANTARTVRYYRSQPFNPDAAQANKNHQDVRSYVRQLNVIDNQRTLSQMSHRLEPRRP
Sequence of Cytochrome P450 2D6 (Homo sapiens) (P10635 whole entry, looked up): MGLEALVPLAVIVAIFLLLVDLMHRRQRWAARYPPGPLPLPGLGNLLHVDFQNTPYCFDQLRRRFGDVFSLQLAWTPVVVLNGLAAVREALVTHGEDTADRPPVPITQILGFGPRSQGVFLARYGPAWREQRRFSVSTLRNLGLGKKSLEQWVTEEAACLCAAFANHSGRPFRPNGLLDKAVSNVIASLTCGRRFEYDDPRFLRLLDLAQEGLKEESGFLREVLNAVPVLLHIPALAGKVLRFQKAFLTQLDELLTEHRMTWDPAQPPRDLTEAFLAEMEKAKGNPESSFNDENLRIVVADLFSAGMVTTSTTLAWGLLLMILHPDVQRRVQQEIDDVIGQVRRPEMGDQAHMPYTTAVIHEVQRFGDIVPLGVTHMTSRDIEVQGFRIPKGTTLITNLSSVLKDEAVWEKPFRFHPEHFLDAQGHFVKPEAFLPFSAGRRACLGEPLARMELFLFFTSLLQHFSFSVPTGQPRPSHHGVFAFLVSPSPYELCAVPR
Sequence of Papain (Carica papaya) (P00784 whole entry, looked up, the tested form may be a part): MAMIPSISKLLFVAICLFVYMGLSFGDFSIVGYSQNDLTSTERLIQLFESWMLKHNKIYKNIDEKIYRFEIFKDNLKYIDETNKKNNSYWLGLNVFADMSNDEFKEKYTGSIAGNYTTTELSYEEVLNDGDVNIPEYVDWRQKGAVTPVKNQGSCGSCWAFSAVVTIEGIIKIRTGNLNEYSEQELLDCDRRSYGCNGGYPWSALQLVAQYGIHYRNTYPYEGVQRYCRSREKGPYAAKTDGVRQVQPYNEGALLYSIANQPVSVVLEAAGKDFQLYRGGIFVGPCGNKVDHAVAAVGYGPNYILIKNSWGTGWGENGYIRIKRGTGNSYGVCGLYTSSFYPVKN
Sequence of Cytochrome P450 2C9 (Homo sapiens) (P11712 whole entry, looked up): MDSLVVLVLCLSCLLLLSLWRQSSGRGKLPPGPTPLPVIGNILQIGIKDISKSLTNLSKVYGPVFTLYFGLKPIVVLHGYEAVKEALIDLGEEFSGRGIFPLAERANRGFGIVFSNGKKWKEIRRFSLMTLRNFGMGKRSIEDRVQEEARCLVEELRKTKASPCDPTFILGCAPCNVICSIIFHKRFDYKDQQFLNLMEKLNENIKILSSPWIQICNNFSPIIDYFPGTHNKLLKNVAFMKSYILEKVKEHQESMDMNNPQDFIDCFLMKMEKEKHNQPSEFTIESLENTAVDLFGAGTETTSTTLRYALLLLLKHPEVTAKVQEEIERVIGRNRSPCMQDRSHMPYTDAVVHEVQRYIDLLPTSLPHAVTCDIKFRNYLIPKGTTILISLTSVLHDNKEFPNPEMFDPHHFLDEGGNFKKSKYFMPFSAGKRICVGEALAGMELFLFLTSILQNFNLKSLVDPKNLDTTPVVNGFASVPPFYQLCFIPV
Sequence of Nicotinamide N-methyltransferase (Homo sapiens) (P40261 whole entry, looked up): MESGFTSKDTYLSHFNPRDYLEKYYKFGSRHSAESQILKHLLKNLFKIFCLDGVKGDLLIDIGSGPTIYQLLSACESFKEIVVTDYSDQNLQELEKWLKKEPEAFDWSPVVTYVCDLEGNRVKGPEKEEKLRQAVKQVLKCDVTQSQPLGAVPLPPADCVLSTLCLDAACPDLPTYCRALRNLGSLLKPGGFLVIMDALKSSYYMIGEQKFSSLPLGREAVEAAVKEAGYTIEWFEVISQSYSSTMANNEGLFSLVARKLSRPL
Sequence of Catechol O-methyltransferase (Homo sapiens) (P21964 whole entry, looked up): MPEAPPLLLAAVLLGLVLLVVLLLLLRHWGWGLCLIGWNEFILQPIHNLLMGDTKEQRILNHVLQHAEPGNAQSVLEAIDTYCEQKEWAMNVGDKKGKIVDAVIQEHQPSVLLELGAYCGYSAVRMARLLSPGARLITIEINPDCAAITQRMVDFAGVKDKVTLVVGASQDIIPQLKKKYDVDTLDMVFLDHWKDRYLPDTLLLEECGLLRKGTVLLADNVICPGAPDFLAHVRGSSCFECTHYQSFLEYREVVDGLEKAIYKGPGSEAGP
Sequence of N-terminal Xaa-Pro-Lys N-methyltransferase 1 (Homo sapiens) (Q9BV86 whole entry, looked up): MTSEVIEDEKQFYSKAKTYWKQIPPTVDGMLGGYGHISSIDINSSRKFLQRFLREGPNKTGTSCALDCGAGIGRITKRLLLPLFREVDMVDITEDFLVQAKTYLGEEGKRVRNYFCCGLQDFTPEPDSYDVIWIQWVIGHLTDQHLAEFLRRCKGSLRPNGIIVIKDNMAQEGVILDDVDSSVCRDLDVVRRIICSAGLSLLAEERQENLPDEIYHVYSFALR

In the case of `CC#C[C@]1(O)CC[C@H]2[C@@H]3CCC4=CC(=O)CCC4=C3[C@@H](c3ccc(N(C)C)cc3)C[C@@]21C`, the Potency entry (in test [1]; with Papain (Carica papaya)) was “inactive” throughout. In addition, the Potency in test [2] was 1.74 µM (active); in [3], 23.5 µM (active).
For the molecule `CCOC(=O)C(C)(C)Oc1ccc(Cl)cc1`, the Potency result (in test [1]; in test [4]; in the test with Papain (Carica papaya); in [3]; in test [5]) was “inactive” each time.
On to `COc1ccccc1N1CCN(CC(O)COc2cccc3ccccc23)CC1` (stereo not drawn), for which the Potency result (in test [1]; with Papain (Carica papaya)) was “inactive” each time. In addition, in [6], the Potency was 0.436 µM (active).
As to `Cn1cnc2c1c(=O)[nH]c(=O)n2C`, the Potency result (in [1]; in test [4]; with Papain (Carica papaya); in test [3]; in test [5]) was “inactive” throughout.
Consider `CN1CCN(C2=Nc3cc(Cl)ccc3Nc3ccccc32)CC1`, for which the Potency result with Papain (Carica papaya) is “inactive”.
`Cc1ccc(-c2cc(C(F)(F)F)nn2-c2ccc(S(N)(=O)=O)cc2)cc1`: the Potency entry (in test [1]; with Papain (Carica papaya)) was “inactive” each time. Further, the Potency in [6] is 13.8 µM (active); in test [2] it was 12.3 µM (active).
Consider `CC1(CN2CCC(n3c(=O)[nH]c4ccccc43)CC2)OCc2ccccc2-n2cccc21` (stereo not drawn), for which the Potency result in test [1] was “inactive”. In addition, the Potency in test [6] is 1.38 µM (active); in [2], 9.77 µM (active).
Regarding `NC(=O)NO`, the Potency result (in test [1]; in test [4]; with Papain (Carica papaya); in test [3]; in test [5]) was “inactive” in each case.
`CC(C)C(=O)Nc1ccc([N+](=O)[O-])c(C(F)(F)F)c1`: the Potency result (in test [1]; in test [4]; in the test with Papain (Carica papaya)) was “inactive” in each case.
Turning to `O=C(CCCN1CCC(O)(c2ccc(Cl)cc2)CC1)c1ccc(F)cc1`, the Potency result (in [2]; with Papain (Carica papaya)) was “inactive” in each case.
Take `CN(C)C(=N)N=C(N)N`: the Potency result in [4] was “inactive”.
For `CN(C)CCOC(c1ccccc1)c1ccccc1`, the Potency result (in test [1]; in test [4]; with Papain (Carica papaya); in [3]; in test [5]) was “inactive” each time.
For the molecule `Clc1ccccc1C(c1ccccc1)(c1ccccc1)n1ccnc1`, the Potency in [6] was 9.77 µM (active); in test [2], 0.977 µM (active); in test [3], 10.5 µM (active); in test [5], 9.34 µM (active); in test [10] it was 9.87 µM (active) and 5.3 µM (active). In addition, the Potency entry (with Papain (Carica papaya); in test [8]; in [9]) was “inactive” throughout. In addition, the outcome in test [7] was “inactive”. For the same molecule, the activity change, negative = inhibition in test [11] was 6.78% [at 30.8 µM] (inactive).
Regarding `COc1ccccc1OCC(O)CN1CCN(CC(=O)Nc2c(C)cccc2C)CC1` (stereo not drawn), the Potency entry (in test [1]; in [4]; in the test with Papain (Carica papaya); in [3]; in test [5]) was “inactive” throughout.
As for `CN(C)C(=O)C(CCN1CCC(O)(c2ccc(Cl)cc2)CC1)(c1ccccc1)c1ccccc1`, the activity in test [12] was -5.52%; in test [14], -39.1%. Besides, in test [13], the activity change, negative = inhibition turned out to be 6.23%.
Regarding `CN(C)CCC=C1c2ccccc2C=Cc2ccccc21`, the Potency was 3.89 µM (active) and 8.49 µM (active) in test [6]; 20.9 µM (active) in [3]; 23.5 µM (active) in test [5]; 0.0039 µM (active) in test [13]. The Potency result (in test [2]; with Papain (Carica papaya)) was “inactive” throughout. Moreover, the outcome in [15] was “inactive”. The activity in test [12] is 7.28%; in [14] it was -9.28%.
Take `NCCS(=O)(=O)O`: the Potency entry (in test [1]; in test [4]; with Papain (Carica papaya); in [3]; in [5]; in [8]) was “inactive” each time. The Potency result in [9] and in test [10] was “inactive” in each case. Besides, the outcome in test [7] is “inactive”.
With `COc1cc2nc(N(C)CCCNC(=O)C3CCCO3)nc(N)c2cc1OC` (stereo not drawn), the Potency result in test [1], in test [2], in [3] and in [5] was “inactive” throughout. The Potency with Papain (Carica papaya) is 22.4 µM (active).
`Nc1nc2c(ncn2COC(CO)CO)c(=O)[nH]1`: the Potency entry (in test [4]; in test [6]; in test [2]; with Papain (Carica papaya); in test [3]; in test [5]) was “inactive” in each case.
